From PubChem BioAssay AID1159580 (chemical genetic matrix, 2015)
About 2,000 (36%) of roughly 5,500 compounds were called active. Inconclusive results (about 18%) are left out. Rule as the data show it: active = normalized growth mostly below about 0.91 (no sharp cut-off); inconclusive = no clear call, values can overlap the other calls; inactive = mostly above about 0.92. Some of the results follow.

Assay: chemical genetic growth profiling, strain panel (AID 1159580);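 also: tested at 20 µM; growth read once vehicle control cultures reached saturation at 30 °C; 1 = growth at the plate median or of vehicle wells; lower values mean less growth of the strain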
Details: S. cerevisiae deletion strains, growth OD

Measured: normalized growth

Clc1ccc(C(c2ccc(Cl)cc2)C(Cl)(Cl)Cl)cc1
inactive: locus YAL013W, strain DEP1, stronger effect = lower value 1 | locus YAL021C, strain ccr4, stronger effect = lower value 1.01 | locus YAL026C, strain drs2, stronger effect = lower value 1.01 | locus YAL030W, strain snc1, stronger effect = lower value 1 | locus YBL061C, strain skt5, stronger effect = lower value 1.01 | locus YBR009C, strain hhf1, stronger effect = lower value 0.998 | locus YBR021W, strain FUR4, stronger effect = lower value 0.999 | locus YBR023C, strain chs3, stronger effect = lower value 1.01 | locus YBR171W, strain sec66, stronger effect = lower value 1.01 | locus YBR229C, strain ROT2, stronger effect = lower value 1.02 | locus YBR231C, strain swc5, stronger effect = lower value 1.01 | locus YBR279W, strain paf1, stronger effect = lower value 1.01 | locus YCL011C, strain gbp2, stronger effect = lower value 1.01 | locus YCL016C, strain dcc1, stronger effect = lower value 1.01 | locus YCL029C, strain bik1, stronger effect = lower value 1.01 | locus YCL061C, strain MRC1, stronger effect = lower value 1.01 | locus YCL069W, strain vba3, stronger effect = lower value 0.999 | locus YCR088W, strain abp1, stronger effect = lower value 1.01 | locus YDL005C, strain med2, stronger effect = lower value 1 | locus YDL035C, strain GPR1, stronger effect = lower value 0.983 | locus YDL040C, strain nat1, stronger effect = lower value 1.01 | locus YDL074C, strain BRE1, stronger effect = lower value 1.02 | locus YDL101C, strain DUN1, stronger effect = lower value 1.02 | locus YDL134C, strain PPH21, stronger effect = lower value 1.02 | locus YDL185W, strain tfp1, stronger effect = lower value 0.999 | locus YDL192W, strain arf1, stronger effect = lower value 1 | locus YDR001C, strain nth1, stronger effect = lower value 1.01 | locus YDR069C, strain doa4, stronger effect = lower value 0.992 | locus YDR101C, strain arx1, stronger effect = lower value 0.993 | locus YDR137W, strain rgp1, stronger effect = lower value 1.01 | locus YDR150W, strain NUM1, stronger effect = lower value 1.03 | locus YDR159W, strain sac3, stronger effect = lower value 1.01 | locus YDR162C, strain NBP2, stronger effect = lower value 1.01 | locus YDR195W, strain ref2 1.04 | locus YDR297W, strain sur2, stronger effect = lower value 1.01 | locus YDR318W, strain mcm21, stronger effect = lower value 0.999 | locus YDR334W, strain swr1, stronger effect = lower value 1.02 | locus YDR335W, strain msn5, stronger effect = lower value 1.01 | locus YDR388W, stronger effect = lower value 0.993 | locus YDR392W, strain spt3, stronger effect = lower value 0.977 | locus YDR502C, strain sam2, stronger effect = lower value 0.999 | locus YEL003W, strain gim4, stronger effect = lower value 1.01 | locus YEL037C, strain rad23, stronger effect = lower value 1.01 | locus YEL061C, strain CIN8 (second series), stronger effect = lower value 1.01 | locus YEL061C, strain CIN8, stronger effect = lower value 1.02 | locus YER015W, strain faa2, stronger effect = lower value 1.01 | locus YER016W, strain bim1, stronger effect = lower value 1 | locus YER110C, stronger effect = lower value 0.997 | locus YER111C, strain swi4, stronger effect = lower value 1.01 | locus YER155C, strain BEM2 (second series), stronger effect = lower value 1 | locus YER155C, strain BEM2, stronger effect = lower value 1.02 | locus YER167W, strain BCK2, stronger effect = lower value 1.01 | locus YFR010W, strain ubp6, stronger effect = lower value 1.01 | locus YGL078C, strain dbp3, stronger effect = lower value 1 | locus YGL086W, strain mad1, stronger effect = lower value 1.01 | locus YGL167C, strain pmr1, stronger effect = lower value 1.01 | locus YGL173C, strain kem1, stronger effect = lower value 0.995 | locus YGL227W, strain vid30, stronger effect = lower value 1.01 | locus YGL240W, strain doc1, stronger effect = lower value 0.997 | locus YGL248W, strain PDE1, stronger effect = lower value 1.02 | locus YGL253W, strain hxk2, stronger effect = lower value 1 | locus YGR078C, strain PAC10, stronger effect = lower value 1.01 | locus YGR135W, strain pre9, stronger effect = lower value 1 | locus YGR229C, strain SMI1, stronger effect = lower value 0.997 | locus YGR252W, strain gcn5, stronger effect = lower value 0.916 | locus YHR013C, strain ard1, stronger effect = lower value 1.03 | locus YHR027C, strain rpn1, stronger effect = lower value 1 | locus YHR030C, strain SLT2, stronger effect = lower value 1.03 | locus YHR079C, strain IRE1 (second series), stronger effect = lower value 0.999 | locus YHR094C, strain hxt1, stronger effect = lower value 1 | locus YHR129C, strain ARP1, stronger effect = lower value 1.03 | locus YHR142W, strain chs7, stronger effect = lower value 1.01 | locus YHR200W, strain rpn10, stronger effect = lower value 0.991 | locus YIL066C, strain RNR3, stronger effect = lower value 1.01 | locus YIL073C, strain SPO22, stronger effect = lower value 0.972 | locus YIL125W, strain kgd1, stronger effect = lower value 1 | locus YIR030C, strain dcg1, stronger effect = lower value 0.993 | locus YJL092W, strain hpr5, stronger effect = lower value 1 | locus YJL095W, strain BCK1 (second series), stronger effect = lower value 1.01 | locus YJL095W, strain BCK1, stronger effect = lower value 1.02 | locus YJL115W, strain asf1, stronger effect = lower value 1.02 | locus YJL129C, strain trk1, stronger effect = lower value 0.993 | locus YJL134W, strain LCB3, stronger effect = lower value 1.02 | locus YJL154C, strain vps35, stronger effect = lower value 1.02 | locus YJL164C, strain tpk1, stronger effect = lower value 1.01 | locus YJL166W, strain qcr8, stronger effect = lower value 1 | locus YJL168C, strain set2, stronger effect = lower value 1.01 | locus YJL187C, strain SWE1 (second series), stronger effect = lower value 1.02 | locus YJL187C, strain SWE1, stronger effect = lower value 1.01
